From PubChem BioAssay (NCATS)
“And” between values parts separate entries of the source, which are not always exact repeats. Equal entries are not always repeated. Inconclusive results are not listed. The source made the active and inactive calls. Calls come from the whole dose curve; as a rule, active = well fitted inhibition curve with a large enough effect; inconclusive = small, poorly fitted or top-dose-only effect; inactive = flat fitted curve, though single readings scatter.

Legend:
KB-3-1 = assay: Cytotoxic Profiling of Annotated Libraries Using Quantitative High-Throughput Screening (AID 1296008); settings: Five cell lines viability, CellTiter-Glo ATP luminescence, 48-72 h; max response: active compounds read low
Method in brief: (§1)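 Cytotoxicity was measured as CellTiter-Glo ATP luminescence, read after 10 min at room temperature. Compound treatment of the cells lasted 48 or 72 hr at 37 degrees Celsius in a qHTS format.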

NIH3T3 [1] = assay: as above; settings: Five cell lines viability, CellTiter-Glo ATP luminescence, 48-72 h; max response: active compounds read low
Method in brief: as §1

MCC-13 = assay: qHTS assay to identify novel small-molecules to repurpose for Merkel cell carcinoma treatment (AID 1296009); settings: MCC and control cell lines, CellTiter-Glo viability, 72 h; series mostly up to 46 µM
Method in brief: (§2)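 After compound transfer in DMSO, plates were kept 72 hr at 37 degree celsius. Luminescent ATP signal from CellTiter-Glo served as viability measure, normalized against DMSO and no-cell controls.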

MCC-26 = assay: as above; settings: MCC and control cell lines, CellTiter-Glo viability, 72 h; series mostly up to 46 µM
Method in brief: as §2

MKL-1 = assay: as above; settings: MCC and control cell lines, CellTiter-Glo viability, 72 h; series mostly up to 46 µM
Method in brief: as §2

MKL-2 = assay: as above; settings: MCC and control cell lines, CellTiter-Glo viability, 72 h; series mostly up to 46 µM
Method in brief: as §2

HACAT = assay: as above; settings: MCC and control cell lines, CellTiter-Glo viability, 72 h; at 44.8 µM (top of the series) unless noted
Method in brief: as §2

NIH3T3 [2] = assay: as above; settings: MCC and control cell lines, CellTiter-Glo viability, 72 h; at 44.8 µM (top of the series) unless noted
Method in brief: as §2

HEK293T = assay: as above; settings: MCC and control cell lines, CellTiter-Glo viability, 72 h; at 44.8 µM (top of the series)
Method in brief: as §2
% is set by controls: 0 for no effect and ±100 for the full control effect; potency is the fitted concentration of half-maximal effect.
Note: nearly all actives have a fitted effect of over 60% in size.

Oc1c(Br)cc(Br)cc1Br
inactive: max response (KB-3-1) -5.6% | max response (NIH3T3 [1]) -1.39% | Potency (MCC-13) | Potency (MCC-26) | Potency (MKL-1) | Potency (MKL-2)

CC1=C2[C@H]3OC(=O)[C@@H](C)[C@@H]3CC[C@@]2(C)C=CC1=O
inactive: max response (KB-3-1) 27.1% | max response (NIH3T3 [1]) -1.04% | outcome (HACAT) | Potency (MCC-13) | Potency (MCC-26) | Potency (MKL-1) | Potency (MKL-2)

CCC1(CC)C(=O)NC(=O)NC1=O
inactive: max response (KB-3-1) -1.45% | outcome (NIH3T3 [1]) | outcome (HACAT) | Potency (MCC-13) | Potency (MCC-26) | Potency (MKL-1) | Potency (MKL-2) | outcome (NIH3T3 [2])

COc1ccc(OC)c(CC(C)N)c1 (stereo unspecified)
inactive: max response (KB-3-1) -0.889% | max response (NIH3T3 [1]) -6.71% | outcome (HACAT) inactive [at 92 µM] | Potency (MCC-13) | Potency (MCC-26) | Potency (MKL-1) | Potency (MKL-2)

CCOC(=O)NC(C)(C)Cc1ccc(Cl)cc1
inactive: max response (KB-3-1) 2.37% | max response (NIH3T3 [1]) -3.93% | outcome (HEK293T) | Potency (MCC-13) | Potency (MCC-26) | Potency (MKL-1) | Potency (MKL-2)

CCOC(=O)c1ncn2c1CN(C)C(=O)c1c(I)cccc1-2
inactive: max response (KB-3-1) 1.54% | max response (NIH3T3 [1]) -15.1% | Potency (MCC-13) | Potency (MCC-26) | Potency (MKL-1) | Potency (MKL-2)

CCN(CC)CCOC(=O)C(C)(c1ccccc1)c1ccccc1
inactive: max response (KB-3-1) -6.01% | max response (NIH3T3 [1]) 1.33% | outcome (HACAT) | Potency (MCC-13) | Potency (MCC-26) | Potency (MKL-1) | Potency (MKL-2)

OC(c1ccccc1)(c1ccccc1)C1CCNCC1
inactive: max response (KB-3-1) -11.7% | max response (NIH3T3 [1]) -1.52% | Potency (MCC-13) | Potency (MCC-26) | Potency (MKL-1) | Potency (MKL-2)

Cc1nc2ccccc2c(=O)n1-c1ccccc1Cl
inactive: max response (KB-3-1) -1.49% | Potency (MCC-13) | Potency (MCC-26) | Potency (MKL-1) | Potency (MKL-2)

C[C@]12C=CC(=O)C=C1CC[C@@H]1[C@@H]2CC[C@@]2(C)[C@H]1CC[C@]2(C)O
inactive: max response (KB-3-1) -13.2% | max response (NIH3T3 [1]) -13.6% | Potency (MCC-13) | Potency (MCC-26) | Potency (MKL-1) | Potency (MKL-2)

COP(=S)(OC)Oc1ccc(Sc2ccc(OP(=S)(OC)OC)cc2)cc1
inactive: max response (KB-3-1) 1.06% | outcome (NIH3T3 [1]) | Potency (MCC-13) | Potency (MCC-26) | Potency (MKL-1) | Potency (MKL-2) | outcome (NIH3T3 [2])

CC(CC(C#N)(c1ccccc1)c1ccccc1)N(C)C (stereo unspecified)
inactive: max response (KB-3-1) -8.06% | max response (NIH3T3 [1]) -12.2% | Potency (MCC-26) | Potency (MKL-1)

O=C(N[C@H]1N=C(c2ccccc2F)c2cccc3c2N(CC3)C1=O)c1cc2ccccc2[nH]1
inactive: outcome (KB-3-1) | max response (NIH3T3 [1]) -0.0973% | Potency (MCC-13) | Potency (MCC-26) | Potency (MKL-1) | Potency (MKL-2)

CC(Cc1ccccc1)NCc1ccccc1Cl (stereo unspecified)
inactive: max response (KB-3-1) -8.17% | max response (NIH3T3 [1]) -14.1% | Potency (MCC-13) | Potency (MCC-26) | Potency (MKL-1) | Potency (MKL-2)

CCNc1nc(Cl)nc(NCC)n1
inactive: max response (KB-3-1) -15.4% | max response (NIH3T3 [1]) -12.6% | Potency (MCC-13) | Potency (MCC-26) | Potency (MKL-1) | Potency (MKL-2)

CCS(=O)(=O)C(C)(C)S(=O)(=O)CC
inactive: max response (KB-3-1) 3.51% | max response (NIH3T3 [1]) -2.98% | Potency (MCC-13) | Potency (MCC-26) | Potency (MKL-1) | Potency (MKL-2)

C=CC[C@]1(O)CC[C@H]2[C@@H]3CCC4=CC(=O)CCC4=C3C=C[C@@]21C
inactive: max response (KB-3-1) -5.35% | Potency (MCC-13) | Potency (MCC-26) | Potency (MKL-1)

CCc1cc(OC)c(C[C@H](C)N)cc1OC
inactive: max response (KB-3-1) -8.43% | max response (NIH3T3 [1]) -16.2% | Potency (MCC-13) | Potency (MCC-26) | Potency (MKL-1) | Potency (MKL-2)

CN1[C@@H]2CC[C@H]1CC(OC(=O)c1cc(Cl)cc(Cl)c1)C2 (stereo partly specified)
inactive: max response (KB-3-1) -13.9% | Potency (MCC-13) | Potency (MCC-26) | Potency (MKL-1) | Potency (MKL-2)

CC(C)=CCN1CC[C@@]2(C)c3cc(O)ccc3C[C@@H]1[C@@H]2C
inactive: max response (KB-3-1) -12.1% | max response (NIH3T3 [1]) -2.79% | Potency (MCC-13) | Potency (MCC-26) | Potency (MKL-1) | Potency (MKL-2)

COc1cc(N)c(Cl)cc1C(=O)NC1CN2CCC1CC2 (stereo unspecified)
inactive: max response (KB-3-1) 8.72% | outcome (NIH3T3 [1]) | Potency (MCC-13) | Potency (MCC-26) | Potency (MKL-1) | Potency (MKL-2) | outcome (NIH3T3 [2])

Clc1ccc(C(OCCN2CCCCC2)c2ccccc2)cc1 (stereo unspecified)
inactive: max response (KB-3-1) -23.9% | Potency (MCC-13) | Potency (MCC-26) | Potency (MKL-1) | Potency (MKL-2)

C[C@@H]1C[C@@H]([C@H](O)CC2CC(=O)NC(=O)C2)C(=O)[C@@H](C)C1
active: Potency (KB-3-1) 3.66 µM and 1.48 µM | Potency (NIH3T3 [1]) 473 nM and 235 nM | Potency (MCC-13) 944 nM and 4.69 µM | Potency (MKL-1) 1660 nM | Potency (MKL-2) 2090 nM

C[N+](C)(C)CCOC(=O)C(O)(c1ccccc1)c1ccccc1
inactive: max response (KB-3-1) -1.19% | max response (NIH3T3 [1]) 2.06% | Potency (MCC-13) | Potency (MCC-26) | Potency (MKL-1) | Potency (MKL-2)

CCC1(c2cccc(O)c2)CCCCN(C)C1 (stereo unspecified)
inactive: max response (KB-3-1) 24.1% | max response (NIH3T3 [1]) 2.43% | Potency (MCC-13) | Potency (MCC-26) | Potency (MKL-1) | Potency (MKL-2)

Cc1c(Cl)c(=O)oc2cc(OP(=O)(OCCCl)OCCCl)ccc12
inactive: max response (KB-3-1) -0.0609% | max response (NIH3T3 [1]) -22.4% | Potency (MCC-13) | Potency (MCC-26) | Potency (MKL-1) | Potency (MKL-2)
